Inconclusive results are not listed. Activity calls are given as the source filed them. Unless noted, calls come from the whole dose curve.
Legend:
[1] = Nuclear factor erythroid 2-related factor 2/antioxidant responsive element (Nrf2/ARE) small molecule agonists: qHTS cell viability counter screen in human keratinocytes (AID 1919968; active = well fitted curve in the direction sought with a large enough effect in the repeat runs; an effect the other way counts as inactive or inconclusive; note: nearly all actives have a fitted effect of over 55% in size)
Outline: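 CellTiter-Fluor fluorescence, read 1 h after reagent, gave viability in the same wells as the ARE-luciferase assay. KeratinoSens cells (1,500/well) had 23 h compound exposure at 37 C/5% CO2 following 5 h plating.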

[2] = Nuclear factor erythroid 2-related factor 2/antioxidant responsive element (Nrf2/ARE) small molecule agonists: luciferase reporter gene qHTS assay in human keratinocytes (AID 1919969); note: nearly all actives have a fitted effect of over 35% in size
[3] = target: KiSS-1 receptor (Homo sapiens) (UniProt Q969F8); test: Human kisspeptin (KISS1R) small molecule agonists, calcium flux assay in KISS1R-HEK293 cells (AID 1920064; active = well fitted curve in the direction sought with a large enough effect in the repeat runs; an effect the other way counts as inactive or inconclusive)
Outline: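 Agonist mode: intracellular calcium rise tracked at 1 s intervals over 3 min (480/540 nm) immediately after compound addition to dye-loaded KISS1R-HEK293 stable cells. Each compound tested at 15 concentrations in triplicate.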

[4] = G protein-coupled receptor (GPCR) small molecule agonists, calcium flux assay: HEK293 wild type cell line counter screen (AID 1920065)
Outline: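 Calcium flux counter screen: compound added in agonist mode at 15 concentrations in triplicate to dye-loaded parental HEK293 cells. Fluorescence (480/540) read kinetically for 3 min; ATP served as positive control.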

[5] = p53 small molecule agonists, cell-based qHTS assay with human liver microsomes (AID 1963577)
Outline: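 p53RE-bla reporter cells were pre-incubated 5 h at 37 C, then treated with compounds plus human liver microsomes (0.5 mg/mL final) and NADPH (0.5 mg/mL final) for 16 h at 37 C. Beta-lactamase activity was read by LiveBLAzer fluorescence after 2 h at room temperature.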

[6] = p53 small molecule agonists, cell-based qHTS assay with rat liver microsomes (AID 1963578)
Outline: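 p53RE-bla cells were exposed to compounds together with rat liver microsomes (0.5 mg/mL final) and NADPH (0.5 mg/mL final) for 16 h at 37 C, then read by LiveBLAzer beta-lactamase fluorescence after 2 h at room temperature.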

[7] = p53 small molecule agonists, cell-based qHTS assay with rat liver microsomes: qHTS cell viability counter screen (AID 1963580); note: nearly all actives have a fitted effect of over 45% in size
Outline: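 After the beta-lactamase ratio was read, CellTiter-Glo was added to the same wells and luminescence measured at 30 min; cells had been treated 16 h at 37 C with compounds, rat liver microsomes and NADPH (0.5 mg/mL final each).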

[8] = p53 small molecule agonists, cell-based qHTS assay: qHTS cell viability counter screen (AID 1963581); note: nearly all actives have a fitted effect of over 45% in size
Outline: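 Counter screen read by CellTiter-Glo luminescence (ATP content, 30 min at room temperature), run in the same wells as the beta-lactamase reporter read. HCT-116 p53RE-bla cells saw compounds for 16 h at 37 C.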

[9] = p53 small molecule agonists, cell-based qHTS assay (AID 1963582; active = well fitted activation curve with a large enough effect in the signal ratio in the repeat runs, not every such curve was filed as active; the % refers to the signal ratio)
Outline: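 Read-out is beta-lactamase FRET fluorescence after 2 h at room temperature with LiveBLAzer B/G substrate. p53 response element-bla cells were treated 16 h at 37 C with compounds in DMSO, added 5 h after seeding.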

[10] = cAMP Responsive Elements (CRE) small molecule agonists, cell-based qHTS assay (AID 1963590)
Outline: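 Agonist mode: compound added to CRE-bla HEK 293T cells (2,000/well, 18 h after plating) for 3 h at 37 C/5% CO2. Reporter activity detected via FRET beta-lactamase substrate, 2 h room-temperature loading.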

[11] = cAMP Responsive Elements (CRE) small molecule antagonists, cell-based qHTS assay (AID 1963591; active = well fitted inhibition curve with a large enough effect in the signal ratio in the repeat runs, not every such curve was filed as active; the % refers to the signal ratio)
Outline: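 Antagonist mode: compounds are added alongside the adenylyl cyclase activator NKH477 (0.25 uM final) to CRE-bla HEK293T cells for 3 h. LiveBLAzer FRET substrate, 2 h at room temperature, reports bla expression.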

[12] = target: Beta-2 adrenergic receptor (Homo sapiens) (UniProt P07550); test: Adrenergic beta2 receptor (ADRB2) small molecule antagonists, cell-based qHTS assay (AID 1963592); note: series mostly up to about 92 µM; nearly all actives have a fitted effect of over 50% in size
Outline: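 Assay format: CHO-ADRB2 cells, 18-20hr seeding at 37C/5% CO2, then compound plus 1nM isoproterenol agonist mix for 0.5hr RT. Homogeneous time-resolved fluorescence cAMP detection after 1hr, expressed as 665/615 nm ratio.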

[13] = target: Beta-2 adrenergic receptor (Homo sapiens) (UniProt P07550); test: Adrenergic beta2 receptor (ADRB2) small molecule agonists, cell-based qHTS assay (AID 1963593);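 note: CHO cells stably overexpressing human ADRB2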
Outline: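 CHO cells stably over-expressing ADRB2 were plated overnight at 37C, then dosed with compounds plus a stimulation mix containing 100uM IBMX and 25uM Ro-20-1724 for 0.5hr at room temperature. cAMP was measured by HTRF competition, 1hr.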

[14] = target: D(2) dopamine receptor (Homo sapiens) (UniProt P14416); test: Dopamine D2 receptor (DRD2) small molecule agonists, cell-based qHTS assay (AID 1963594); note: nearly all actives have a fitted effect of over 35% in size
Outline: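 HEK293 cells stably expressing human DRD2, pre-treated with PDE inhibitor Ro20-1724 (0.1 mM final) and compound 10 min at room temperature, then stimulated with NKH477 (200nM […]) for 30 min. cAMP read by HTRF (665/620 nm).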

[15] = target: D(2) dopamine receptor (Homo sapiens) (UniProt P14416); test: Dopamine D2 receptor (DRD2) small molecule antagonists, cell-based qHTS assay (AID 1963595; active = well fitted inhibition curve with a large enough effect in the signal ratio in the repeat runs, with a control signal flat; the % refers to the signal ratio)
Outline: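 HTRF cAMP read-out at 665 and 620 nm emission (340 nm excitation). Antagonist mode: compounds were tested against 12 nM quinpirole in DRD2-HEK293 cells, with 200 nM NKH477 raising cAMP and 0.1 mM Ro20-1724 blocking its breakdown.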

[16] = p53 small molecule agonists, cell-based qHTS assay with human liver microsomes: qHTS cell viability counter screen (AID 1963579); note: nearly all actives have a fitted effect of over 45% in size
Outline: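 p53RE-bla cells (4,000/well) were pre-incubated 5 h at 37 C, then given compounds in DMSO plus human liver microsomes (0.5 mg/mL final) and NADPH (0.5 mg/mL final) for 16 h at 37 C. Viability was read by CellTiter-Glo luminescence.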

[17] = target: Muscarinic acetylcholine receptor M1 (Homo sapiens) (UniProt P11229); test: Cholinergic receptor muscarinic 1 (CHRM1) small molecule antagonists, cell-based qHTS assay (AID 1963588); note: nearly all actives have a fitted effect of over 40% in size
Outline: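 Compounds were tested at 15 concentrations in three independent runs. Dye-loaded CHRM1-CHO cells were exposed 5 min at room temperature before stimulation by acetylcholine added at 50nM. Intracellular calcium was read kinetically on FDSS for 3 min.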

[18] = target: Muscarinic acetylcholine receptor M1 (Homo sapiens) (UniProt P11229); test: Cholinergic receptor muscarinic 1 (CHRM1) small molecule agonists, cell-based qHTS assay (AID 1963589); note: nearly all actives have a fitted effect of over 35% in size
Outline: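 Agonist-mode calcium-flux screen: compounds at 15 concentrations, three independent runs, were pin-transferred onto dye-loaded human CHRM1-CHO cells. Fluorescence was then recorded kinetically every second over minutes.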
% is set by controls: 0 for no effect and ±100 for the full control effect.

Chain of D(2) dopamine receptor (Homo sapiens) (P14416 whole entry, looked up): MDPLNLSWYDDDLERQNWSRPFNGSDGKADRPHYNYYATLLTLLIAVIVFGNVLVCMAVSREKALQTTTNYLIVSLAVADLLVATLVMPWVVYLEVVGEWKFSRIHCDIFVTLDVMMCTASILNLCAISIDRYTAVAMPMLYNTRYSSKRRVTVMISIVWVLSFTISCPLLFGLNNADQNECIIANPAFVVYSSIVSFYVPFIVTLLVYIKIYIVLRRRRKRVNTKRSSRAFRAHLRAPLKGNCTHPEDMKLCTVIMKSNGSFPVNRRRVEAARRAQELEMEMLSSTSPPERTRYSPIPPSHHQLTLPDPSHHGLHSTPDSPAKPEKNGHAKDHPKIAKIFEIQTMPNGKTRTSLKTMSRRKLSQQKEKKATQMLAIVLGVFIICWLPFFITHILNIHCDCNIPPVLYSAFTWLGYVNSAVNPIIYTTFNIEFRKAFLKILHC
Chain of KiSS-1 receptor (Homo sapiens) (Q969F8 whole entry, looked up): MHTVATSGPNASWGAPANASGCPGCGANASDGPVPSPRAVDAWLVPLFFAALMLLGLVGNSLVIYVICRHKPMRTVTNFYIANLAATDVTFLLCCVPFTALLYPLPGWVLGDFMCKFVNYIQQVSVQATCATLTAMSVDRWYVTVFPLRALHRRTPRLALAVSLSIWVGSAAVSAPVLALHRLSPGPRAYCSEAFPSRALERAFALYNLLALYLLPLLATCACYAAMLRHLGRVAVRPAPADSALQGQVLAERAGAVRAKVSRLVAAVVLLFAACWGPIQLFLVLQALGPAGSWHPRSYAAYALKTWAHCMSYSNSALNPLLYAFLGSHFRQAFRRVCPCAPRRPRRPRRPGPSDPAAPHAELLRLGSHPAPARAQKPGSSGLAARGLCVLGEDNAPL
Chain of Beta-2 adrenergic receptor (Homo sapiens) (P07550 whole entry, looked up): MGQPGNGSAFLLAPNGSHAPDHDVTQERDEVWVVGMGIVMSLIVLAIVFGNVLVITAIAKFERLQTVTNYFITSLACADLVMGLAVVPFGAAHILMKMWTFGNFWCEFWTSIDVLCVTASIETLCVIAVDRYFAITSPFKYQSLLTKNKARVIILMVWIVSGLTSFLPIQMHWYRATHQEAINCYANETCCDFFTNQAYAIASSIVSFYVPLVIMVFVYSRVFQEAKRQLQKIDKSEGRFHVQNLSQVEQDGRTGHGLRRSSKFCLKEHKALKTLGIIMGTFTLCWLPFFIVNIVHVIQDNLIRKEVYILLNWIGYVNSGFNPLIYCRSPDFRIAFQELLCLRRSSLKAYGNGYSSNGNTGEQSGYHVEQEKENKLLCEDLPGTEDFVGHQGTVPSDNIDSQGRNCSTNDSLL
Chain of Muscarinic acetylcholine receptor M1 (Homo sapiens) (P11229 whole entry, looked up): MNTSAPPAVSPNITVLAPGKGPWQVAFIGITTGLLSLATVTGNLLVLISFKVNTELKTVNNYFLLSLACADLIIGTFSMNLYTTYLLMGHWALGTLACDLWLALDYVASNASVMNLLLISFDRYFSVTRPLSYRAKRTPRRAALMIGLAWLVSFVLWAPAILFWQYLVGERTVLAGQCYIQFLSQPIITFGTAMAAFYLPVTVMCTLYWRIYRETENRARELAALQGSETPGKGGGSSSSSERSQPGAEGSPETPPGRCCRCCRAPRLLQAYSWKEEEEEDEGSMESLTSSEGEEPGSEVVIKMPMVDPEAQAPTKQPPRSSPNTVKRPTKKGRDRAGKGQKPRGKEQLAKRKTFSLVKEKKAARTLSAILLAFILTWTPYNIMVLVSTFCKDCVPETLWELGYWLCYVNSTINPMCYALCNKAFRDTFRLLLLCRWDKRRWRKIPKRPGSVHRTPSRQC

NCC[C@H](O)C(=O)N[C@@H]1C[C@H](N)[C@@H](O[C@H]2O[C@H](CN)[C@@H](O)[C@H](O)[C@H]2O)[C@H](O)[C@H]1O[C@H]1O[C@H](CO)[C@@H](O)[C@H](N)[C@H]1O
inactive: activity change, negative = cytotoxicity [1] -17.6% [at 0.349 µM] | activity, positive = activation [2] 1.57% [at 0.349 µM] | activation [3] 0.177% [at 0.29 µM] | activation [4] 0.401% [at 0.217 µM] | activation [5] 0.0378% [at 0.249 µM] | activation [6] -0.443% [at 0.249 µM] | activity change, negative = cytotoxicity [7] 1.45% [at 0.249 µM] | activity change, negative = cytotoxicity [8] -9.5% [at 0.249 µM] | activation [9] 0.378% [at 0.249 µM] | activation [10] -1.43% [at 0.349 µM] | activity change, negative = inhibition [11] -1.04% [at 0.349 µM] | activity change, negative = inhibition [12] 4.47% [at 0.349 µM] | activation [13] 21.1% [at 0.349 µM] | activation [14] -17.8% [at 0.349 µM] | activity change, negative = inhibition [15] -0.368% [at 0.348 µM]

CCCN1C[C@H](CSC)C[C@@H]2c3cccc4[nH]cc(c34)C[C@H]21
inactive: Potency [1] | Potency [2] | outcome [3] | Potency [5] | Potency [6] | Potency [16] | Potency [7] | Potency [8] | Potency [9] | Potency [12] | Potency [15]

CCCCOc1cc(C(=O)NCCN(CC)CC)c2ccccc2n1
inactive: Potency [1] | Potency [2] | outcome [3] | outcome [4] | Potency [6] | Potency [16] | Potency [7] | Potency [8] | Potency [9] | Potency [17] | Potency [18] | Potency [10] | Potency [11] | Potency [12] | Potency [13] | Potency [14] | Potency [15]

Reference: PubChem BioAssay (Tox21)
